Results reported in ChEMBL document CHEMBL3433997, “St. Jude Leishmania screening dataset” (2016).

Tests used:
Assay type in all cases: functional
[1] = target: Solute carrier family 2, facilitated glucose transporter member 1 (Homo sapiens) (UniProt P11166); assay: ST_JUDE_LEISH: Cytotoxicity at 2uM final concentration against transgenic Leishmania Mexicana promastigotes LmGLUT1 that are glucose transport deficient and complemented with the human glucose transporter GLUT1. Activity is measured by DNA content using SYBR green in vitro
Sequence of Solute carrier family 2, facilitated glucose transporter member 1 (Homo sapiens) (P11166 whole entry): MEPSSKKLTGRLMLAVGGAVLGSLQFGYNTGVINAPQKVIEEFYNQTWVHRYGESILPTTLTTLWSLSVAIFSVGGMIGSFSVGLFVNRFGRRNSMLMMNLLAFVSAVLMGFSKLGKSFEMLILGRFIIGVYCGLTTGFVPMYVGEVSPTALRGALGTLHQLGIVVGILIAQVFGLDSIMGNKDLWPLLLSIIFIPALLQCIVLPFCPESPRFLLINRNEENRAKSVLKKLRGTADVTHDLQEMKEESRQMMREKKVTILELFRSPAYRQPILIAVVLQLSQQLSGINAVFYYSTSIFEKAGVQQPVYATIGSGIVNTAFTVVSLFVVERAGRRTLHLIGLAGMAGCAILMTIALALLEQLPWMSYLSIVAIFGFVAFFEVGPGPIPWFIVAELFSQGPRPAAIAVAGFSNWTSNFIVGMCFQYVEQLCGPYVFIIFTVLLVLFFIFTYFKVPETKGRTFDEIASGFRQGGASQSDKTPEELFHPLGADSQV

[2] = target: Hexose transporter 1 (Plasmodium falciparum) (UniProt O97467); assay: ST_JUDE_LEISH: Cytotoxicity at 2uM final concentration against transgenic Leishmania Mexicana promastigotes LmPfHT that are glucose transport deficient and complemented with the Plasmodium falciparum hexose transporter. Activity is measured by DNA content using SYBR green in vitro
[3] = target: Glucose transporter (Leishmania mexicana) (UniProt O61059); assay: ST_JUDE_LEISH: Cytotoxicity at 2uM final concentration against transgenic Leishmania Mexicana promastigotes LmGT2 that are glucose transport deficient and complemented with the L. Mexicana glucose transporter 2. Activity is measured by DNA content using SYBR green in vitro

| SMILES | inhibition [1] | inhibition [2] | inhibition [3] |
| --- | --- | --- | --- |
| Cn1c(NC(=O)c2ccc(CNC(=O)c3ccc(O)c(-c4ccc(Cl)c(Cl)c4)c3)cc2)nc2ccccc21 | 4.29% | 3.37% | 3.29% |
| Cc1cc(N2CCCC2)nc(Nc2ccc(NC(=O)c3ccc4c(c3)OCO4)cc2)n1 | 13.5% | 3.61% | 5.78% |
| Nc1nc2ccc(S(=O)(=O)Nc3ccc(C(=O)N[C@@H](CCC(=O)O)C(=O)O)c(F)c3)cc2c(=O)[nH]1 | 0.57% | 1.22% | 1.53% |
| O=C(N[C@@H](Cc1ccccc1)C(=O)NC1CCCCC1)c1ccc(O)c(-c2cccc(C(F)(F)F)c2)c1 | 3.98% | 5.95% | 5.39% |
| O=C(NC1CC1)c1ccc(N2CCCCN2CCc2ccccc2)c(C(F)(F)F)c1 | 10.5% | 19.8% | 5.87% |
| CCCCc1cc(N2CCC(NC(C)=O)C2)nc(Nc2ccc(C)cc2)n1 (stereo not given) | 10.9% | 2.45% | 5.78% |
| COC(=O)c1ccc(-c2ccc(C(=O)NCC3CCN(c4nc(N)c5cc(OC)c(OC)cc5n4)CC3)cc2)cc1 | 4.1% | 4.23% | 2.11% |
| CCOc1cc(C(=O)N[C@@H](Cc2ccccc2)[C@H](O)CNCc2cc(OC)cc(OC)c2)cc(N2CCCS2(=O)=O)c1 | -0.26% | -0.9% | 1.04% |
| CC(C)(C)c1ccc(OC(=O)c2ccc(NC(=O)N[C@@H](Cc3ccc(O)cc3)C(=O)NC3CCN(Cc4ccc(O)cc4)C3)cc2)cc1 (stereo not given in full) | 9.86% | 4% | 9.56% |
| Cc1ccccc1NC(=O)C1CSCN1C(=O)OCc1ccccc1 (stereo not given) | -1.39% | -0.23% | -0.28% |
| CN1CCC[C@H]1COc1ccc(CN2CC[C@H](NC(=O)c3ccc(Cl)c(Cl)c3)C2)cc1Cl | 1.83% | 0.86% | -0.76% |
| COc1ccc2c(c1)c(C1CCN(CCCCNC(=O)c3ccc(-c4ccc(C(F)(F)F)cc4)cc3)CC1)cn2C(C)C | -0.71% | 1.93% | 0.76% |
| OC(CNCc1ccccc1OCc1ccccc1)c1cc(Br)cs1 (stereo not given) | 3.96% | 3.38% | 3.82% |
| COc1ccc(-c2cc3nc4c(c(NCCCn5ccnc5)n3n2)CCCC4)cc1 | 1.31% | 1.92% | 2.25% |
| Cc1cc(=O)c(-c2ccc(Oc3ccc(OC(F)(F)F)cc3)cc2)c(C)[nH]1 | -0.98% | -0.47% | -1.38% |
| CCCC(=O)NC(c1ccc(C(C)C)cc1)c1ccc2cccnc2c1O (stereo not given) | 2.04% | 3.11% | 0.65% |
| N#Cc1ccc(-c2nc(CO)c(C(=O)NCCCCN3CCC(c4ccc5c(c4OCC(N)=O)CCCC5)CC3)s2)cc1 | 1.02% | -1.06% | 1.74% |
| CC(=O)c1cccc(NC(=O)N2CCCN(CCCCCNC(=O)/C=C/c3ccc(Cl)c(Cl)c3)CC2)c1 | -1.7% | -0.03% | -0.6% |

| SMILES | inhibition [1] | inhibition [2] | inhibition [3] |
| --- | --- | --- | --- |
| O=C(N[C@@H](Cc1ccccc1)C(=O)O)c1cc(-c2ccc(F)cc2)no1.O=C(N[C@@H](Cc1ccccc1)C(=O)O)c1conc1-c1ccc(F)cc1 | 9.87% | 6.76% | 6.74% |
| Fc1cccc(COc2ccc(Nc3ncnc4sc(C#CCNC5CCC5)cc34)cc2Cl)c1 | 6.7% | 5.05% | 2.46% |
| CS(=O)(=O)c1ccccc1CNC(=O)c1ccc(-c2ccc(-c3nc4cc(C(F)(F)F)ccc4[nH]3)s2)cc1 | 7.56% | 2.99% | 0.84% |
| Cn1cncc1C(=O)Nc1cccc(-c2ccc(-c3nc4cc(C(F)(F)F)ccc4[nH]3)cc2)c1 | 9.17% | 6.73% | 5.1% |
| Cc1nc(N)nc(N)c1-c1cc(Cl)c(N)c(Cl)c1 | -0.04% | -0.43% | -1.52% |
| Cn1c(=N)n(CC(=O)N2CCc3ccc(Cl)cc3C2Cc2ccc(Cl)c(Cl)c2)c2ccccc21 (stereo not given) | 0.36% | 1.29% | 5.67% |
| O=C(NCC1CCN(CCN2CCc3ccc4c(c3C2)OCO4)CC1)c1ccc(-c2ccc(C(F)(F)F)cc2)cc1 | 2.17% | 4.3% | 1.81% |
| CCNC(=O)NC1CCN(Cc2c(-c3cccs3)nc3ccccc3c2C(=O)N[C@@H](C)C2CCCCC2)CC1 | 2.27% | 0.77% | -0.86% |
| CNc1ccc(CNCc2cccc(-c3ccc(-c4nc5cc(C(F)(F)F)ccc5[nH]4)cc3)c2)cc1 | -1.26% | 1.48% | 1.39% |
| Cc1ccc2[nH]c(C)cc(=NN=Cc3cccc(Cl)c3)c2c1 | 2.87% | 0.92% | 2.31% |
| CN1CCN(CCCN(Cc2cccc(-c3cccc(CNC4CCCC4)c3)c2)C(=O)/C=C/c2ccccc2)CC1 | -1.1% | -0.02% | -2.44% |
| O=C(Nc1ccc2c(ccn2C2CCCN(Cc3cc(F)cc(F)c3F)CC2)c1)c1ccco1 (stereo not given) | 1.97% | -3.49% | 2.17% |
| CC(C)CNCc1ccc(-c2cccc(CN(CCN(C)C)C(=O)CCC3CCCC3)c2)cc1 | 30% | 23.7% | 11.2% |
| CCc1ccc(S(=O)(=O)Nc2ccc(CCN(C)C3CCN(C)CC3)cc2)cc1 | 3.75% | 3.41% | 2.27% |
| CNS(=O)(=O)CCNCc1ccc(-c2ccc3ncnc(Nc4ccc(OCc5ccccc5)cc4)c3c2)o1 | 6.09% | 6.17% | 3.83% |
| Cc1cc(C(=O)Nc2ccc3c(c2)CCN3C2CCN(Cc3cccc(F)c3F)C2)no1 (stereo not given) | -0.4% | -0.88% | 0.24% |
| Cc1ccc(CON2C(N)=NC(N)=NC23CCCCC3)c2ccccc12 | 3.13% | 2.42% | 4.18% |
